TGFb SMAD3 inh: blocks TGF-b signaling | 410,000 compounds, 1.2% hits | Potency, µM (doses to about 46.1 µM), for the others: at the top dose activity, negative = inhibition, usual class: inhibitors | HepG2 CAGA-GFP TGF-b/SMAD3 reporter, GFP fluorescence, 18 h; TGF-beta stimulated, 500 pg/mL final | AID 588855; also: % is scaled to controls: 0 for no effect and ±100 for the full control effect; nearly all actives have a fitted effect of over 65% in size
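Inhibition was scored as loss of TGF-beta-induced (500 pg/mL final, 18 hours, 37 degrees C) GFP in HEPG2 cells carrying a CAGA-GFP reporter, in DMEM with 1% FBS. Well GFP was summed per cell; Activity was normalised to unstimulated and stimulated DMSO wells, then concentration-response fitting.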
HTT cytoprotect: protects HTT-Q103 PC12 cells, measured by ATP. PC12 HTT-Q103 induced, cytoprotection, ATP luminescence, 40 h. Potency, µM (doses to about 56.4 µM), for the others: cytoprotection (ATP increase), hits mostly activators. 230,000 compounds, 0.14% hits; also: % of control where 0% means no effect; nearly all actives have a fitted effect of over 45% in size
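Compounds added alongside 100 nM tebufenozide, which induces toxic Q103 huntingtin exon 1-GFP in stable PC12 cells; surviving cells quantified by luminescent ATP measurement. Medium: phenol red-free DMEM, 5% equine and 5% calf serum.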
HttQ103 aggreg: inhibitors of mutant huntingtin aggregate formation in PC12 cells; Potency, µM (highest dose often 46.1 µM), without a hit: at the highest dose activity change, negative = inhibition, actives largely listed as inhibitors; PC12 HttQ103-GFP aggregates, Acumen cytometry, 40 h; AID 1688; 220,000 compounds, 1.1% hits; also: % is scaled to controls: 0 for no effect and ±100 for the full control effect; nearly all actives have a fitted effect of over 60% in size
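Aggregates are detected as GFP objects 1–25 µm with signal 6 STDEV over background in lysates of induced PC12 cells. These carry Huntingtin exon 1 with 103 glutamines fused to GFP under an ecdysone promoter; compounds titrated.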
ATXN2 expr inh: ATXN2 expression inhibition; 360,000 compounds, 0.72% hits; HEK-293 ATXN2-luciferase reporter, luminescence, 24 h; Potency, µM (doses to about 57 µM), for inactives: at the highest dose activity change, negative = inhibition, actives largely listed as inhibitors; AID 1745845; also: % is scaled to controls: 0 for no effect and ±100 for the full control effect; nearly all actives have a fitted effect of over 55% in size
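ATXN2-luciferase reporter cells (luciferase flanked by upstream and downstream ATXN2 gene portions) were treated 24 h at 37 °C with compounds at up to 57 uM. SteadyGlo luminescence gave expression; GF-AFC fluorescence gave viability.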
HepG2 tox: kills HepG2 cells in TGF-b inhibitor counter-screen | HepG2 CAGA-GFP viability, ATP luminescence, 18 h | 410,000 compounds, 0.76% hits | Potency, µM (highest dose often 46.1 µM), for inactives: top-dose activity change, negative = cytotoxicity, most hits filed as cytotoxic
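HepG2 CAGA-GFP cells (1000/well, DMEM with 1% FBS) received compound, then TGF-beta at 500 pg/mL final, and were incubated 18 hours at 37 degrees C. Viability was read by CellTiter-Glo luminescence. Media-only wells were set as complete cell-killing and DMSO as no toxicity.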
S2 tox: reduces viability in counter-screen for ATXN expression inhibitors; S2 cells (HEK-293 line with an ATXN2-luciferase reporter) viability, CellTiter-Fluor protease fluorescence, 24 h; Potency, µM (doses to about 56.7 µM), actives largely listed as cytotoxic; 400,000 compounds, 0.49% hits; AID 651635; also: nearly all actives have a fitted effect of over 40% in size
* hit, by the source's call; i = inactive; ? = inconclusive; / = no result shown; ! = repeats disagree; [ ] = dose if it differs, or a comment. This is a sample that favours compounds with a hit; in the whole collection about 2.8% have one here. Calls follow the shape of the dose curve; as a rule, active = well fitted curve in the direction sought with a large enough effect; inconclusive = small, poorly fitted or top-dose-only effect, or another doubt; inactive = no such curve, though single readings can be large; an effect the other way counts as inactive or inconclusive. Potency is read from the fitted curve at half-maximal effect.

SMILES | TGFb SMAD3 inh | HTT cytoprotect | HttQ103 aggreg | ATXN2 expr inh | HepG2 tox | S2 tox
CC1C(=O)N(Cc2cn(Cc3ccco3)nn2)CCS(=O)(=O)N1Cc1ccc(-c2ccc(F)cc2Cl)cc1 (stereo unspecified) | ? | / | / | ? | -10.1% | ?
O=Cc1s/c(=N\S(=O)(=O)c2ccccc2)n(CCCCl)c1Cl | 3.98µM* | -177.7% | 5.01µM* | ? | 8.91µM* | 5.01µM*
CCCn1c(C)cc(C(=O)COc2ccc(C)nc2[N+](=O)[O-])c1C | 4.9% | 15.3%[10 µM] | 17.3% | 20.7% | 1.1% | i
Clc1ccc(/C=C/c2ccc3ccccc3n2)cc1Cl | ? | / | / | / | -21.1% | /
Cc1ccc(-n2nnnc2SCC(=O)Nc2cccc(NC(=O)c3ccco3)c2)cc1C | 6.8% | -29.2%[10 µM] | 10µM* | -3.9% | -16.3% | i
CCOC(=O)N1CCN(CC(O)COc2ccccc2C(C)C)CC1 (stereo unspecified) | -4.7% | 10.8% | 8.3% | -7.2% | -16.9% | i
C=CCn1c(SCC#N)nc2c(c1=O)C(C)(C)Cc1ccccc1-2 | 2.5% | -12.0%[10 µM] | 10µM* | -16.2% | 4.7% | ?
Cc1c(C=O)ccc(N(C)C)c1C | -1.2% | / | / | / | 4.7% | /
Cc1cccc(CNC(=O)c2c3n(c(C)cc2=O)-c2ccccc2SC(c2sccc2C)C3)n1 (stereo unspecified) | / | / | / | / | / | i
O=S(=O)(Oc1ccccc1)c1ccc(Cl)c(Cl)c1 | -1.2% | / | / | -3.4% | -7.6% | i
CC(=O)N1CCN(c2ccc(Oc3ncnc4sccc34)cc2)CC1 | 0.0% | 27.3%[10 µM] | 17.8µM* | 0.2% | -11.0% | i
COc1cccc(-c2ccc(O)c(CNC(c3ccccc3)c3ccc(Cl)cc3)c2)n1 (stereo unspecified) | / | / | / | / | / | i
COCC1CCCN(c2nc(CN3CCN(C(=O)c4ccco4)CC3)nc3ccccc23)C1 (stereo unspecified) | / | / | / | / | / | i
OC(COC(c1ccc(Cl)cc1)c1ccc(Cl)cc1)CN1CCc2ccccc2C1 (stereo unspecified) | ? | 30.5%[10 µM] | ? | 28.2µM* | 11.2µM* | /
O=c1ccc(N=Nc2ccccc2)ccc1O | -25.1% | -55.0%[10 µM] | -33.1%[9.22 µM] | ? | 17.8µM* | 12.6µM*
C/C(=C1/C(=O)N(c2ccc([N+](=O)[O-])cc2)N=C1c1ccccc1)N(C)C | / | -38.4% | 12.6µM* | / | / | /
Brc1ccccc1-c1nnc2sc(-c3ccc4c(c3)OCCO4)nn12 | -26.0% | -72.1% | 25.1µM* | 6.5% | -15.7% | i
CCOC(=O)c1[nH]c2ccc(OC)cc2c1NC(=S)N1CCN(c2ccc(F)cc2)CC1 | -22.3% | -25.5%[10 µM] | 9.9% | -21.2% | -4.9% | i
Cc1ccc(-c2nc3cccnc3o2)cc1NC(=O)COc1ccc(Cl)cc1C | 3.9% | -24.7% | 9.3% | 31.6µM* | 16.8% | 28.2µM*
O=S(=O)(CC(CN1CCCC1)N1CCCC1)c1ccc2ccccc2c1 (stereo unspecified) | 0.0% | ? | ? | -0.9% | -24.0% | 11.2µM*
N=c1ccn(Cc2ccc(Cl)c(Cl)c2)cc1 | -22.8% | -92.9%[0.074 µM] | 2µM* | ? | 5.9% | i
CN(C)c1ccc(/C=C2\CCc3ccccc32)cc1 | -0.4% | / | / | / | -27.3% | /
O=C(O)c1ccncc1.O=C(O)c1ccncc1.[Cl][Pt]([Cl])([Cl])[Cl] | / | -11.7%[10 µM] | / | / | / | /
O=C(N/N=C/c1ccccn1)c1sc2ccccc2c1Cl | ? | -30.5%[10 µM] | 10.7%[9.22 µM] | / | -28.0% | ?
COc1cc(/C=N/O)ccc1OCc1ccc(C(=O)O)cc1 | 8.9% | -24.5%[1.9 µM] | -7.2% | 0.708µM* | -32.2% | i
SMILES | TGFb SMAD3 inh | HTT cytoprotect | HttQ103 aggreg | ATXN2 expr inh | HepG2 tox | S2 tox
COc1cccc(CNc2nc(Cl)nc3nc[nH]c23)c1 | 1.4% | / | / | / | -10.2% | /
COc1cc(/C=N/O)ccc1OCc1ccc(Cl)cc1 | / | -1.2%[10 µM] | 0.3%[9.22 µM] | / | / | /
CC(C)(C)c1cc(NCc2ccccn2)n2ncc(-c3ccccc3)c2n1 | 14.1µM* | -5.6%[10 µM] | 6.3%[9.22 µM] | -33.6% | -31.7% | i
C=CCC[C@H](Cc1ccc(F)cc1)C(=O)OC[C@@H](C)NC(=O)[C@H](CC=C)CC(=O)N(CCO)Cc1ccccc1 | ? | / | / | ? | -9.7% | ?
COc1ccc2sc(N(CCCN(C)C)C(=O)c3ccc(S(=O)(=O)N4CCCc5ccccc54)cc3)nc2c1 | 22.4µM* | / | / | ? | 11.2µM* | /
Cc1cc(=O)[nH]c(N=N/C(=N/Nc2ccccc2C)c2ccccc2)n1 | -4.3% | -47.8% | ? | 2.51µM* | -9.0% | ?
COc1cccc(N/C(SCc2cccc([N+](=O)[O-])c2)=C(/C#N)C(N)=O)c1 | ? | ? | ? | -22.8% | 14.1µM* | i
O=C(Nc1ccc(OCC(F)(F)C(F)F)c(C(F)(F)F)c1)c1ccccc1 | -12.7% | / | / | ? | -71.7% | ?
O=C(NCCc1nnc2n1CCN(Cc1c(F)cccc1F)CC2)c1ccc(F)cc1 | / | / | / | / | / | i
CCN1CCN(Cc2ccc(NC(=O)c3ccc(C)c(NC(=O)c4c[nH]c5cc(C(F)(F)F)ccc5c4=O)c3)cc2C(F)(F)F)CC1 | 11.2µM* | -11.1%[10 µM] | ? | 3.98µM*! | 15.8µM*! | 7.08µM*
COC(=O)C1=C(C)N(Cc2ccc(C)cc2)C(=O)/C1=C\c1ccc(O)c(OC)c1 | 18.8% | -55.8% | ? | 18.1% | -20.7% | i
CCOc1ccc2c(ccc(/C=C/c3cc(C)c4cccnc4c3O)[n+]2C)c1 | 7.08µM* | / | / | ? | -103.5% | 7.52µM*
CC1=NN(c2nc3ccccc3[nH]2)C(=O)/C1=C/N(C)C | 7.7% | -267.4% | -18.6% | ? | 1.58µM* | i
C[C@@H](Oc1cc(-n2cnc3ccc(CN4CCN(C)CC4)cc32)sc1C(N)=O)c1ccccc1C(F)(F)F | / | / | / | 30.6µM* | / | /
O=[N+]([O-])c1ccc(O/N=[N+](\[O-])N2CCN(c3ncccn3)CC2)c([N+](=O)[O-])c1 | 10µM* | / | / | / | -91.4% | /
CCC(C)Sc1ccc(-c2nc3ccccn3c2NCc2ccccc2)cc1OC (stereo unspecified) | 12.6µM* | / | / | ? | -60.0% | ?
Cc1cc(=O)oc2c(N)nccc12 | ? | / | / | ? | -112.1% | 35.5µM*
COc1cccc(/C=N/NC(=O)c2nc(-c3ccccc3)cc(-c3ccccc3)n2)c1O | -21.3% | -69.3%[10 µM] | ? | 10µM* | -30.8% | i
COc1cc(C(C)C)c2c(c1)S(=O)(=O)N(COc1cc(=O)n3cccc(OCCN4CCCCC4)c3n1)C2=O | / | / | / | 19.6% | / | /

Screens deposited in PubChem by National Center for Advancing Translational Sciences (NCATS).
